Data reported in PubChem BioAssay (NCI).
Compounds without any hit were thinned out: in the full panel of roughly 83,000, 20% have a hit.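 How to read the values: 0–100, growth inhibition (40 = 60% inhibited); 0, no net growth; -100 to 0, cell death (-40 = 40% of starting cells died; -100 = all dead).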 The source made the active and inactive calls. How the source made its calls: active means growth percent below 10; inactive means the rest.

What was measured:
Assay in all cases: NCI-60 one-dose screen, 48 h (100 = growth as untreated, 0 = no growth, -100 = all killed)
HT29 colon = conditions: 10 µM unless noted
SNB-75 CNS = conditions: 10 µM unless noted
SNB-19 CNS = conditions: 10 µM unless noted
U251 CNS = conditions: 10 µM unless noted
PC-3 prostate = conditions: 10 µM unless noted
SK-MEL-5 melanoma = conditions: 10 µM unless noted
UACC-62 melanoma = conditions: 10 µM unless noted
LOX IMVI melanoma = conditions: 10 µM unless noted
SK-MEL-28 melanoma = conditions: 10 µM
SK-MEL-2 melanoma = conditions: 10 µM unless noted
SN12C renal = conditions: 10 µM unless noted
UO-31 renal = conditions: 10 µM unless noted
TK-10 renal = conditions: 10 µM unless noted
ACHN renal = conditions: 10 µM unless noted
CAKI-1 renal = conditions: 10 µM unless noted
A498 renal = conditions: 10 µM unless noted
CCRF-CEM leukemia = conditions: 10 µM unless noted
MOLT-4 leukemia = conditions: 10 µM unless noted
SR leukemia = conditions: 10 µM unless noted
EKVX NSCLC = conditions: 10 µM unless noted

Measured: growth

CN(C)c1ccc(/C=C/c2ccnc3c(O)cccc23)cc1
active: SK-MEL-5 melanoma 8.23% | UACC-62 melanoma -27.6% | UO-31 renal -2.54% | CAKI-1 renal -3.49% | CCRF-CEM leukemia 6.75% | MOLT-4 leukemia -13.2% | SR leukemia -11.1%
inactive: HT29 colon 98.6% | SNB-75 CNS 28.5% | SNB-19 CNS 26.4% | U251 CNS 12% | PC-3 prostate 32% | LOX IMVI melanoma 13.1% | SK-MEL-28 melanoma 29.1% | SK-MEL-2 melanoma 11.8% | SN12C renal 21.3% | TK-10 renal 41.6% | ACHN renal 12.7% | A498 renal 45.1%

CC(=O)n1cc(-c2c[nH]c3ccccc23)c(-c2ccc(Cl)cc2)n1
inactive: HT29 colon 95.9% | SNB-75 CNS 80.9% | SNB-19 CNS 112% | U251 CNS 74.9% | PC-3 prostate 81.5% | SK-MEL-5 melanoma 78.8% | UACC-62 melanoma 93.5% | LOX IMVI melanoma 86.8% | SK-MEL-28 melanoma 93.7% | SK-MEL-2 melanoma 97.6% | SN12C renal 99.8% | UO-31 renal 60.5% | TK-10 renal 94.9% | ACHN renal 78.5% | CAKI-1 renal 61.2% | A498 renal 71.6% | CCRF-CEM leukemia 82.2% | MOLT-4 leukemia 88.2% | SR leukemia 92.9%

CN(C)c1ccc(N=Cc2ccc(N3CCOCC3)cc2)cc1
inactive: HT29 colon 84.2% | SNB-75 CNS 81.3% | SNB-19 CNS 90.9% | U251 CNS 46.6% | PC-3 prostate 54.1% | SK-MEL-5 melanoma 82% | UACC-62 melanoma 84.8% | LOX IMVI melanoma 74.3% | SK-MEL-28 melanoma 114% | SK-MEL-2 melanoma 67.2% | SN12C renal 79% | UO-31 renal 71.4% | TK-10 renal 116% | ACHN renal 88.8% | CAKI-1 renal 86.6% | A498 renal 91.7% | CCRF-CEM leukemia 58.8% | MOLT-4 leukemia 65.2% | SR leukemia 75.6%

C1=CC2(C=C1)OC21CCC2(C=CC3(C2)OC3C2CCCCC2)CC1 (stereo not given)
inactive: HT29 colon 110% | SNB-75 CNS 94.2% | SNB-19 CNS 104% | U251 CNS 99.5% | PC-3 prostate 101% | SK-MEL-5 melanoma 106% | UACC-62 melanoma 99.7% | LOX IMVI melanoma 92.5% | SK-MEL-28 melanoma 105% | SK-MEL-2 melanoma 104% | SN12C renal 105% | UO-31 renal 96.8% | TK-10 renal 113% | ACHN renal 104% | CAKI-1 renal 93.6% | A498 renal 97.2% | CCRF-CEM leukemia 97.1% | MOLT-4 leukemia 95.6% | SR leukemia 90.7%

CCCCCCn1c(=N)n(CC(O)COc2cccc(C)c2)c2ccccc21 (stereo not given)
active: HT29 colon -46.2% | SNB-75 CNS -92.1% | U251 CNS -75.7% | PC-3 prostate -11% | SK-MEL-5 melanoma -98.7% | UACC-62 melanoma -72.4% | LOX IMVI melanoma -86.3% | SK-MEL-28 melanoma -92.3% | SK-MEL-2 melanoma -79.7% | UO-31 renal -96.1% | TK-10 renal -86.4% | ACHN renal -52.9% | CAKI-1 renal -21.6% | A498 renal -13% | CCRF-CEM leukemia 1.25% | MOLT-4 leukemia -3.39% | SR leukemia -28.5%
inactive: SNB-19 CNS 12.6% | SN12C renal 28.6%

CCOc1ccc2c(c1)CN(Cc1ccc(Cl)cc1)CO2
active: SNB-75 CNS -39.4%
inactive: HT29 colon 57.3% | SNB-19 CNS 18.1% | U251 CNS 25.4% | PC-3 prostate 49.1% | SK-MEL-5 melanoma 74.1% | UACC-62 melanoma 62.4% | LOX IMVI melanoma 35.2% | SK-MEL-28 melanoma 41.9% | SK-MEL-2 melanoma 50.4% | SN12C renal 67.7% | UO-31 renal 40.5% | TK-10 renal 20.1% | ACHN renal 33.2% | CAKI-1 renal 54.2% | A498 renal 39.5% | CCRF-CEM leukemia 78.1% | MOLT-4 leukemia 83.2% | SR leukemia 41.5%

COc1ccc(-c2nc(N3CCN(C(=O)C4CCCCC4)CC3)c3c4c(sc3n2)CCCC4)cc1
inactive: SNB-19 CNS 69.8% | SK-MEL-5 melanoma 36.5% | UACC-62 melanoma 44.1% | SK-MEL-2 melanoma 24.7% | SN12C renal 77.2% | ACHN renal 33.5% | A498 renal 57.1%
active: HT29 colon -49.9% | SNB-75 CNS -66.3% | U251 CNS -78.6% | PC-3 prostate -28.7% | LOX IMVI melanoma 5.28% | SK-MEL-28 melanoma -24.2% | UO-31 renal -7.01% | TK-10 renal -40.1% | CAKI-1 renal -12.1% | CCRF-CEM leukemia 5.79% | MOLT-4 leukemia 1.83% | SR leukemia -33.2%

NC(CCl)=NCCC[C@H](N)C(=O)O
inactive: HT29 colon 105% | SNB-75 CNS 89.6% | SNB-19 CNS 97.3% | U251 CNS 97.4% | PC-3 prostate 76% | SK-MEL-5 melanoma 93.1% | UACC-62 melanoma 91.5% | LOX IMVI melanoma 96.3% | SK-MEL-28 melanoma 107% | SK-MEL-2 melanoma 93.3% | SN12C renal 93.3% | UO-31 renal 85.2% | TK-10 renal 96.7% | ACHN renal 105% | CAKI-1 renal 97.2% | A498 renal 102% | CCRF-CEM leukemia 94.6% | MOLT-4 leukemia 104% | SR leukemia 93.5%

O=C(Nc1ccc(-c2nc3ccc(NC(=O)c4ccc(Cl)cc4)cc3[nH]2)cc1)c1ccc(Cl)cc1
active: HT29 colon -58.1% | SNB-75 CNS -31.6% | U251 CNS 2.01% | SK-MEL-5 melanoma 9.75% | UACC-62 melanoma 0.642% | LOX IMVI melanoma -49.6% | SK-MEL-28 melanoma 7.47% | SK-MEL-2 melanoma -33.9% | UO-31 renal -5.85% | TK-10 renal -27.9% | ACHN renal 9.32% | CCRF-CEM leukemia 1.27% | MOLT-4 leukemia 3.96% | SR leukemia -24.9%
inactive: SNB-19 CNS 35.2% | PC-3 prostate 38.3% | SN12C renal 24.5% | CAKI-1 renal 27.2% | A498 renal 58.7%

COc1ccc(Nc2nc(N/N=C/c3ccc(O)cc3)nc(Nc3ccc([N+](=O)[O-])cc3)n2)cc1
inactive: HT29 colon 105% | SNB-75 CNS 104% | SNB-19 CNS 101% | U251 CNS 104% | PC-3 prostate 108% | SK-MEL-5 melanoma 104% | UACC-62 melanoma 110% | LOX IMVI melanoma 107% | SK-MEL-28 melanoma 104% | SK-MEL-2 melanoma 103% | SN12C renal 103% | UO-31 renal 103% | TK-10 renal 115% | ACHN renal 103% | CAKI-1 renal 123% | A498 renal 105% | CCRF-CEM leukemia 99.9% | MOLT-4 leukemia 108% | SR leukemia 105%

CC(C)CCNCC(O)Cn1c2ccccc2c2ccccc21 (stereo not given)
inactive: SNB-19 CNS 24.4% | U251 CNS 14.4% | PC-3 prostate 20.2% | UACC-62 melanoma 14.1% | SK-MEL-28 melanoma 14.9% | SK-MEL-2 melanoma 13.7% | SN12C renal 19.4% | TK-10 renal 33.1% | CCRF-CEM leukemia 13%
active: HT29 colon -12.7% | SNB-75 CNS -3.3% | SK-MEL-5 melanoma -20.6% | LOX IMVI melanoma 1.91% | UO-31 renal -14.4% | ACHN renal 2.8% | CAKI-1 renal -0.189% | A498 renal 3.02% | MOLT-4 leukemia 2.44% | SR leukemia 3.35%

O=S1(=O)CCN(Cc2ccccc2)CC1
inactive: HT29 colon 103% | SNB-75 CNS 111% | SNB-19 CNS 92% | U251 CNS 104% | PC-3 prostate 101% | SK-MEL-5 melanoma 96.5% | UACC-62 melanoma 106% | LOX IMVI melanoma 98.3% | SK-MEL-28 melanoma 102% | SK-MEL-2 melanoma 119% | SN12C renal 101% | UO-31 renal 103% | TK-10 renal 94.3% | ACHN renal 97% | CAKI-1 renal 89.1% | A498 renal 75.9% | CCRF-CEM leukemia 98.1% | MOLT-4 leukemia 105% | SR leukemia 87.3%

COc1nc2c(c(=O)n1C)N=C1c3ccccc3C(=O)C1C(c1ccccc1)N2 (stereo not given)
inactive: HT29 colon 104% | SNB-75 CNS 84.6% | SNB-19 CNS 91.7% | U251 CNS 89.2% | PC-3 prostate 115% | SK-MEL-5 melanoma 88.7% | UACC-62 melanoma 78.6% | LOX IMVI melanoma 83.4% | SK-MEL-28 melanoma 90.5% | SK-MEL-2 melanoma 81.2% | SN12C renal 95.4% | UO-31 renal 78.9% | TK-10 renal 107% | ACHN renal 94% | A498 renal 89.1% | CCRF-CEM leukemia 103% | MOLT-4 leukemia 76.5%

O=C(CCN1C(=O)c2ccccc2C1=O)Nc1ccc(Cl)cc1
inactive: HT29 colon 44.4% | SNB-75 CNS 94.5% | SNB-19 CNS 90.3% | U251 CNS 62.2% | PC-3 prostate 71.7% | SK-MEL-5 melanoma 81% | UACC-62 melanoma 87.4% | LOX IMVI melanoma 60.2% | SK-MEL-2 melanoma 98.7% | EKVX NSCLC 88.2% | SN12C renal 75.3% | UO-31 renal 50.1% | TK-10 renal 93.1% | ACHN renal 82.2% | CAKI-1 renal 68.4% | A498 renal 103% | CCRF-CEM leukemia 43.3% | MOLT-4 leukemia 42%

COc1ccc2sc(N(Cc3cccnc3)C(=O)c3ccc(C#N)cc3)nc2c1
inactive: HT29 colon 23.4% | SNB-75 CNS 74% | SNB-19 CNS 98.6% | U251 CNS 67.4% | PC-3 prostate 78.2% | SK-MEL-5 melanoma 80.9% | UACC-62 melanoma 86.9% | LOX IMVI melanoma 75.9% | SK-MEL-28 melanoma 50.2% | SK-MEL-2 melanoma 109% | SN12C renal 80% | UO-31 renal 75.6% | TK-10 renal 96.6% | ACHN renal 91.2% | CAKI-1 renal 91.9% | A498 renal 89.6% | CCRF-CEM leukemia 72.1% | MOLT-4 leukemia 57.8% | SR leukemia 66.4%

COc1ccc(/C=C2\N=C(c3ccccc3)N(c3ccc(-c4nc5ccc(C)cc5s4)cc3)C2=O)cc1
inactive: HT29 colon 88.9% | SNB-75 CNS 69.9% | SNB-19 CNS 84.3% | U251 CNS 81.2% | PC-3 prostate 63.1% | SK-MEL-5 melanoma 85.3% | UACC-62 melanoma 73.2% | LOX IMVI melanoma 98.2% | SK-MEL-28 melanoma 114% | SK-MEL-2 melanoma 85.2% | SN12C renal 64.3% | UO-31 renal 34.2% | TK-10 renal 104% | ACHN renal 80.7% | CAKI-1 renal 61.9% | A498 renal 93.6% | CCRF-CEM leukemia 61.9% | MOLT-4 leukemia 45.9% | SR leukemia 80.2%

O=[N+]([O-])c1cc2c(ccc3occc32)o1
inactive: HT29 colon 11.8% | SNB-75 CNS 31.7% | SNB-19 CNS 49.4% | U251 CNS 48.7% | PC-3 prostate 66.7% | UACC-62 melanoma 20.5% | SN12C renal 32.4% | UO-31 renal 23.4% | TK-10 renal 35.7% | MOLT-4 leukemia 17.1% | SR leukemia 10.9%
active: SK-MEL-5 melanoma -77% | LOX IMVI melanoma -36.3% | SK-MEL-28 melanoma -63.5% | SK-MEL-2 melanoma -46% | ACHN renal 4.13% | CAKI-1 renal -19.7% | A498 renal -5.92% | CCRF-CEM leukemia 9.79%
